Source: PubChem BioAssay (NCI)
About 83,000 compounds went through this panel and 20% of them were active in at least one assay; those are over-represented in the sample as a whole.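 Single-concentration screen, 48 h exposure, 96-well plates. Endpoint: percent growth. Below 10 = active.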 Values without a mark were called inactive. Activity calls are given as the source filed them.

The compounds below were run on MDA-MB-468 breast (assay: NCI-60 one-dose screen, 48 h (100 = growth as untreated, 0 = no growth, -100 = all killed)). Settings: 10 µM unless noted.

SMILES	growth
Cn1/c(=N\N=C\c2ccccc2OCCO)sc2ccccc21	103%
O=C(/C(Br)=C/c1ccccc1)c1ccccc1	-31.9% (active)
CCCCCCCCc1ccc(OCCOCC[N+](C)(C)CC)cc1 (tested in a mixture with another compound)	-11.3% (active)
COc1ccc2c(c1)C(=O)/C(=C/c1cccnc1)CC2	100%
COc1ccc2[nH]cc(C(c3cc(F)cc(F)c3)c3c[nH]c4ccc(OC)cc34)c2c1	89.6%
O=C1c2ccc3c4c(ccc(c24)C(=O)N1CCNCc1ccccc1)C(=O)N(CCNCc1ccccc1)C3=O	-62.9% (active)
C=C1C(=O)O[C@H]2[C@H]1CC/C(COC(=O)NCc1ccc(Cn3c(=O)sn(CCCl)c3=O)cc1)=C\CC[C@@]1(C)O[C@@H]21	5.52% (active)
CCOC(=O)C1OC1c1ccccc1 (configuration not stated)	106%
O=c1[nH]c2c3ccncc3cc(-c3cccc(Cl)c3)c2c2cnccc12	42.1%
COc1ccccc1Cn1cc(C#N)c(N)c1C(=O)c1ccc(Br)cc1	72.2%
CC1=C(C)C(=O)C(Nc2cccc(C)c2)=C(Br)C1=O	-43.1% (active)
COc1cc(/C=C/c2cc(/C=C/c3ccc(O)c(OC)c3)n(-c3c(C)cccc3C)c(=O)n2)ccc1O	-16.4% (active)
C=C(C)[C@@H]1CC[C@]2(C)[C@H](CC=C3[C@@H]4C[C@](C)(C(=O)N5CCN(C)CC5)CC[C@]4(C)CC[C@]32C)[C@@]1(C)CCC#N	38.3%
N#Cc1cccc(-c2cc(-c3ccc4c(c3)OCCO4)[nH]n2)c1	18.6%
COc1cc2c(cc1OC)C1(C)N(CC2)C(=O)OC1(C)C (configuration not stated)	93.1%
NNC(=O)N/N=C1\C(=O)N(c2nccs2)C(=O)C(=O)C1c1nc2ccccc2s1 (configuration not stated)	106%
O=C(CSc1nc2sc3c(c2c(=O)n1-c1ccc(Cl)cc1)CCCC3)NNC(=O)Nc1cccc(C(F)(F)F)c1	8.29% (active)
COc1cc(-c2nc3ccccc3s2)ccc1NC(=O)COc1ccc(Cl)cc1	21.3%
O=c1[nH]nc(-c2ccccc2)c2c(-c3ccccc3)onc12	1.46% (active)

SMILES	growth
O=C1Nc2ccccc2/C1=C\c1nc(-c2ccccc2)n2ccccc12	-1.63% (active)
COc1ccc2sc(N(Cc3cccnc3)C(=O)c3ccc(C#N)cc3)nc2c1	73%
COc1ccc2c(c1)c(-c1nonc1-c1cn(C)c3ccc(OC)cc13)cn2C	29%
Brc1ccc(Br)nn1	-85.5% (active)
Cc1ccc2nc(-c3ccc(N=Cc4ccccc4O)cc3)sc2c1	86.4%
NC1=CC(=O)c2ccccc2C1=O	96.2%
Oc1cccc(-c2nc(-c3n[nH]c(=S)n3-c3ccccc3)cc3c2[nH]c2ccccc23)c1	9.85% (active)
C[C@@]1(CCC#N)[C@H]2CC[C@@H]3[C@H]4[C@H](C(=O)/C=C/c5cccnc5)CC[C@]4(C#N)CC[C@@]3(C)[C@]2(C)CC[C@H]1C(=O)/C=C/c1cccnc1	57.9%
CC1(C)NCCC[C@]2(C)[C@H]3CC[C@H]4[C@H]5[C@H](C(=O)/C=C/c6cccnc6)CCC[C@]5(CO)CC[C@@]4(C)[C@]3(C)CC[C@@H]12	-12.6% (active)
CCOCCC(=O)O	99.2%
COCCOCCOCc1n(Cc2ccc3ccccc3n2)c2ccccc2[n+]1Cc1ccc2ccccc2n1	-17.4% (active)
COc1ccc(C(=O)C2C(C#N)C(C#N)C3c4ccccc4C=CN23)cc1 (configuration not stated)	64.8%
CCCCCCCCCCCCCCCC(=O)OC[C@@]1(O)C[C@@]23CC[C@@H]4C(C)(C)CCC[C@@]4(C)[C@@H]2CC[C@H]1C3	103%
Cc1[nH]c(C(=O)Nc2ccccc2OCc2cccc(C(=O)N3CCC[C@@H](N)C3)c2)c(Cl)c1Cl	-74% (active)
Cc1ccc2nc(Cl)cc(=O)n2c1	112%
CCN1CCC[C@H]1c1cc(O)c2c(c1OC)C[C@H]1C[C@H]3[C@H](N)C(=O)C(C(N)=O)=C(O)[C@@]3(O)C(=O)C1=C2O	-18.7% (active)
O=C(Cc1ccccc1)C(F)(F)F	111%
CN(Cc1ccccc1)c1nc(Cl)c(C2CC(c3ccccc3)=NN2c2ccccc2)s1 (configuration not stated)	98.7%
